# Reference: ChEMBL document CHEMBL3988442, “University of Dundee, Small-Polar-MMV Screening Library” (2021)
# Among all 48,000 compounds or so, about 13,000 (27%) showed an effect of 50% or more. This is one part of the list.
# System: Wolbachia pipientis
# Experiment: Anti-Wolbachia Cell-Based Screen
# Format: functional
# Set-up: scale not given: in the data most compounds retested in dose-response had high values
# Settings: 5 µM
row,Compound,Percent Effect
1,CCOC(=O)[C@@H]1[C@@H](c2ccccc2)CN2CCNC[C@H]12,118.8%
2,O=C(O)C(F)(F)F.O=C(O)C(F)(F)F.c1ccc(OCC2C[C@@H]3[C@@H](C2)OCCN3CC2CCOCC2)nc1 (some centres undefined),96.17%
3,COCC(=O)NC[C@H]1C[C@@H]2CCN1C[C@@H]2CN1CCc2ccccc21,-6.803%
4,CC(C)N1CCO[C@H]2CN(C(=O)Cc3ccsc3)C[C@H]21.O=C(O)C(F)(F)F,16.26%
5,O=C(Nc1cccnc1)[C@H]1C[C@@H]2CCN(Cc3nccs3)C[C@@H]2O1.O=C(O)C(F)(F)F.O=C(O)C(F)(F)F,21.14%
6,Cc1n[nH]c(C)c1CC(=O)N1CCCN(C)C2(CCN(C)CC2)C1,0.449%
7,OCC1N(Cc2ccco2)[C@H]2CC[C@]1(O)CC2 (some centres undefined),109.9%
8,Cc1ccc([C@]2(O)CC[C@H]3CN(Cc4cccnc4)C[C@H]32)nc1,129.8%
9,O=C(O)C(F)(F)F.O=C(O)C(F)(F)F.c1ccc(O[C@@H]2CO[C@@]3(CCCN(CC4CCOCC4)C3)C2)nc1,-10.07%
10,Cc1cc(C)c(CNc2cnc3ccccc3n2)c(=O)[nH]1,10.07%
11,CN1CCN(C[C@@H]2OC[C@H]3CN(Cc4ccncc4)CC[C@H]32)CC1,117.8%
12,O=S(=O)(NC[C@H]1C[C@@H]2CCN1C[C@@H]2CN1CCOCC1)c1ccccc1,-10.01%
13,CC(C)=CCN1C[C@H]2CC[C@@H]1CN(C(=O)c1c[nH]c(=O)c(Cl)c1)C2,-5.36%
14,Cc1nnc(N2CCNCC2)c(C(N)=O)c1C,-61.72%
15,Cc1cccnc1CC(C)N(C)Cc1cccs1 (centres undefined),-8.458%
16,Cc1noc(C)c1CN1C[C@H]2CN(Cc3cccc(F)c3)C[C@H]2C1.O=C(O)C(F)(F)F.O=C(O)C(F)(F)F,97.06%
17,CN(C)[C@@H]1CN(C(=O)Cc2cccc(F)c2)[C@@H]2CCCO[C@H]12.O=C(O)C(F)(F)F,118.8%
18,Cc1cccc(CN2C[C@H](OCc3ccccn3)[C@H]3COC[C@H]32)n1.O=C(O)C(F)(F)F.O=C(O)C(F)(F)F,114.7%
19,CCCNC(=O)c1cn(C(C)(C)C)c2ncccc12,115.3%
20,CCS(=O)(=O)N[C@@H]1CN(Cc2cc(C)on2)C[C@@H]2CCCO[C@@H]21.O=C(O)C(F)(F)F,-1.229%

row,Compound,Percent Effect
1,O=C(c1ccccc1)N1CCOC2CNCC[C@H]21 (some centres undefined),121.8%
2,COCCNC1(c2ccc(Cl)cc2)CCOCC1,5.533%
3,Cc1cc(CN2CCN3C[C@H](c4ccccc4)[C@@H](CO)[C@H]3C2)on1,124.7%
4,CC(C)N1[C@H](Cn2cncn2)C[C@@H]2CNCC[C@@H]21.Cl.Cl,-6.101%
5,CC(Cc1ccccn1)N(C)Cc1ccc2c(c1)CCO2 (centres undefined),27.39%
6,Cl.Cl.Cn1cc(C(=O)NCc2cncc3c2CCNC3)cn1,102.3%
7,Cc1nnsc1CN1C[C@H]2CC[C@@H]1CN(Cc1ccccn1)C2,-5.416%
8,Cc1cccc(CN2C[C@@H]3OCCN(C)[C@@H]3C2)n1,7.406%
9,COC(=O)CNC(=O)c1cn(Cc2ccccc2F)nn1,4.551%
10,CC(C)NC(=O)[C@H]1C[C@@H]2[C@@H](C1)OCCN2Cc1ccncc1,-4.174%
11,Cc1noc(C)c1CN1CCN(C)c2ncccc2C1.O=C(O)C(F)(F)F.O=C(O)C(F)(F)F,-16.26%
12,Cn1ncc2c(N3CCCC4(CCNC4)C3)nc(C(C)(C)C)nc21 (centres undefined),8.536%
13,CCN(CC)CCN1CCO[C@H]2[C@@H](OCc3ccccn3)CC[C@@H]21,-0.06843%
14,Cc1cccc(CN2C[C@@H](NC(=O)C3CC3)[C@H]3OCCC[C@H]32)n1.O=C(O)C(F)(F)F.O=C(O)C(F)(F)F,-26.04%
15,CCOC(=O)[C@@H]1[C@H]2CN(C(=O)OC)CCN2C[C@H]1c1ccccc1,104.3%
16,CC(C)c1ocnc1C(=O)N1CCC2(CC1)OCCO2,-1.453%
17,CCOC(=O)[C@@H]1[C@@H](c2ccccc2)CN2CCN(C(C)=O)C[C@H]12,87.07%
18,CC(C)[C@@H]1CN(C(=O)C2(c3ccccc3)CCN(C)CC2)C[C@H]1N(C)C,-1.656%
19,COCCN1C(=O)CC[C@@H]2[C@@H]1CCN2Cc1c(C)noc1C.O=C(O)C(F)(F)F,103.6%
20,Fc1cccc(CN2C[C@@H]3CN(c4ncccn4)C[C@@H]3C2)c1.O=C(O)C(F)(F)F.O=C(O)C(F)(F)F,102.6%

row,Compound,Percent Effect
1,CN(Cc1ccccn1)C1CCC[C@@H]2CN(CC3CC3)C[C@H]12.O=C(O)C(F)(F)F.O=C(O)C(F)(F)F (some centres undefined),-32.78%
2,Cl.Cl.c1ccc(CN2CCOC3CNCC[C@H]32)cc1 (some centres undefined),-10.82%
3,CN(C)c1ncc2c(n1)C1(CCN(CC3CC3)C1)COC2.O=C(O)C(F)(F)F (centres undefined),-11.31%
4,Cl.NC1(c2nc(C(F)(F)F)cc(=O)[nH]2)CCCCC1,-23.28%
5,O=C(c1ccc(F)c(F)c1)N1C[C@H]2CNC[C@H]2C1,-36.88%
6,O=C(Nc1cccnc1)[C@H]1CN(Cc2ccco2)C[C@H]2OCC[C@@H]12.O=C(O)C(F)(F)F.O=C(O)C(F)(F)F,-18.85%
7,CCc1cc(CNCc2ccccc2N(C)C2CCN(C)CC2)on1,10.76%
8,O=C(Cc1ccsc1)N1CCN(CCOc2ccccc2)CC1,-6.082%
9,N#CC1(c2ccccc2)CCN(C(=O)C2CCCN(C(N)=O)C2)CC1 (centres undefined),6.737%
10,COC[C@]12COC[C@H]1CN(Cc1ccc3ccccc3n1)C2.O=C(O)C(F)(F)F.O=C(O)C(F)(F)F,-16.09%
11,Cc1nc(COC[C@@H]2CC[C@H]3NCC[C@H]3O2)cs1.Cl.Cl,12.23%
12,Cl.O=C(N1CCOCC1)N1CCC2(CCNC2)C1 (centres undefined),-12.19%
13,CCOC[C@H]1CC[C@H]2[C@H](CCN2Cc2c(C)noc2C)O1.O=C(O)C(F)(F)F,4.615%
14,Cc1nc(CN2CC[C@H]3C[C@H](c4ccncn4)O[C@@H]3C2)cs1,0.4652%
15,CC[C@@H]1N(Cc2cccnc2)CCC[C@]12CCC(=O)N2C.O=C(O)C(F)(F)F.O=C(O)C(F)(F)F,114.6%
16,CN1C(=O)C2(CCN(Cc3nccn3C)CC2)c2ccccc21.O=C(O)C(F)(F)F,-27.57%
17,CN(C)C(=O)[C@H]1C[C@H]2OCC[C@H]2N(Cc2ccccn2)C1,-23.53%
18,CN(C)Cc1cncc2c1CCN(Cc1ccoc1)C2.Cl.Cl.Cl,105%
19,Cc1ccc2c(c1)C1(CCNCC1)CC2NCCO.Cl.Cl (centres undefined),90.17%
